High-throughput results: PubChem BioAssay, National Center for Advancing Translational Sciences (NCATS)
Pf growth 48h: inhibits P. falciparum growth in the first generation, 48 h; 5.9% of 310,000 active; AID 504832; Potency, µM (top dose mostly 28.7 µM), inactives show top-dose activity change, negative = inhibition, hits mostly inhibitors; P. falciparum luciferase growth in erythrocytes, 48 h; note: % is set by controls: 0 for no effect and ±100 for the full control effect
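Parasite viability was followed by luminescence of a genomically integrated firefly luciferase. Cultures held 0.1% parasitemia at 2% hematocrit (final), incubated under 5% CO2 at 37 C.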
Pf growth 96h: P. falciparum growth inhibition at 96 hours | Potency, µM (doses to about 28.7 µM), inactives show top-dose activity change, negative = inhibition, hits mostly inhibitors | AID 504834 | 6.9% of 320,000 active | P. falciparum luciferase reporter growth, 96 h; note: % is set by controls: 0 for no effect and ±100 for the full control effect
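P. falciparum expressing integrated firefly luciferase grown in erythrocytes (2% hematocrit, 0.05% parasitemia final) with compounds for 96 hours at 37 C, 5% CO2. Growth inhibition read as loss of luminescence after adding luciferase detection reagent.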
SARS PLpro yeast: blocks SARS-CoV papain-like protease in a yeast assay; S. cerevisiae expressing SARS-CoV PLpro, growth rescue; Potency, µM (highest dose often 32.9 µM), without a hit: at the top dose activity, positive = growth rescue, hits mostly activators; 0.19% of 330,000 active; calls by dose curve; note: 0% is about no effect; nearly all actives have a fitted effect of over 55% in size
Sm TGR block: blocks Schistosoma mansoni thioredoxin glutathione reductase; Q962Y6; 3% of 360,000 active; purified TGR, DTNB reduction, TNB absorbance 405 nm; Potency, µM (top dose mostly 114 µM), without a hit: top-dose activity change, negative = inhibition, usual class: inhibitors; note: % is set by controls: 0 for no effect and ±100 for the full control effect; nearly all actives have a fitted effect of over 60% in size
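Kinetic colorimetric format: TGR-catalysed, NADPH-driven DTNB reduction monitored via TNB absorbance. Enzyme dispensed at 20 nM; compound exposure 15 min at room temperature before reaction start.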
Starred values were filed as active, the others as inactive; ? = inconclusive; / = no result shown; [ ] = dose if it differs, or a comment. Only some compounds are listed: those with a hit (about 12% of all), similar ones and a draw of the others. Unless noted, calls come from the whole dose curve; as a rule, active = well fitted curve in the direction sought with a large enough effect; inconclusive = small, poorly fitted or top-dose-only effect, or another doubt; inactive = no such curve, though single readings can be large; an effect the other way counts as inactive or inconclusive. Potency is the fitted concentration of half-maximal effect.

SMILES	Pf growth 48h	Pf growth 96h	SARS PLpro yeast	Sm TGR block
COC(=O)[C@@H]1CCCN1C(=O)CCc1nnc(CCc2c[nH]c3ccccc23)o1	?	6%	-4%	14%
Cc1cccc(N2CCN(C3=NC(=O)C(=C4CCCCC4)S3)CC2)c1	10µM*	34%	0%	-6%
CCOc1ccc(-n2c(SCC(=O)Nc3cc(C)on3)nnc2-c2c[nH]c3ccccc23)cc1	/	5.9µM*	3%	-3%
COc1ccc(NC(=S)/N=C(\N)Nc2nc(C)c3ccc(C)cc3n2)cc1	12µM*	-12%	1%	18%
O=c1oc2ccc(F)cc2c2c1C1O[C@](c3ccsc3)(Cc3c1ccc1ccccc31)O2	?	18%[5.75 µM]	3%[6.58 µM]	4%[22.9 µM]
COc1ccc(-c2nnc3n(CCc4ccccc4)c(=O)c4ccccc4n23)cc1OC	20%	12µM*	5%	-7%
O=C(Nc1cccc(C(=O)N2CCCCC2)c1)c1ccc(Cl)cc1	-2%	2.1µM*	-7%	-14%
COC(=O)c1cccc(NC(=O)CC2C(=O)NCCN2C(=O)Nc2cc(C)cc(C)c2)c1 (centres undefined)	-20%	-14%	-4%	?
O=C(COc1ccc(F)cc1)OCc1cc(=O)n2nc(-c3cccs3)sc2n1	/	/	/	-11%
Cc1ccc(-n2c(-c3ccccc3)n[nH]c2=S)c(C)c1	-13%	13µM*	5%	2%
COc1cc(C)ccc1N(CCCN1C(=O)c2cccc3cccc(c23)C1=O)C(=O)c1cccs1	?	9.3µM*	6%	-4%
Cc1nn(-c2ccc(N3CCCCC3)nn2)c(C)c1CCC(=O)Nc1ccc(F)cc1F	/	/	/	2%
Cc1cccc(C)c1NC(=O)c1cccc(N2C(=O)C3CCC(C)CC3C2=O)c1 (centres undefined)	0%	?	-2%	6%
COc1ccc([C@]23Cc4cc(OC)c(OC)cc4C(O2)c2c(cc(C)oc2=O)O3)cc1	?	0.34µM*	1%[6.58 µM]	7.1µM*
CC(=O)n1cc([C@@H]2C=C(C(=O)O)O[C@H](OCc3ccc(CO)cc3)C2)c2ccccc21	16%	22%	-1%	-34%
O=c1[nH]nc(Sc2ncnc3sccc23)n1CCc1ccccc1	10µM*	9.3µM*	0%	-16%
S=C(N/N=C/c1ccc(Cl)cc1)N1CCOCC1	54%	47%	-23%	-12%
CC(=O)Oc1cc(C(F)(F)F)ccc1C(=O)O	9%[12.8 µM]	6%[12.8 µM]	/	/
CC(/C=N/n1c(-c2ccc(Cl)cc2)n[nH]c1=S)=C\c1ccco1	7%	-9%	-15%	-18%
CCC(C)n1ncn(-c2ccc(N3CCN(c4ccc(OCC5COC(Cn6cncn6)(c6ccc(Cl)cc6Cl)O5)cc4)CC3)cc2)c1=O (centres undefined)	3.4µM*	-12%	-19%	8%
COCCN1CCN(Cc2nc(C3(c4ccc(C)cc4)CCCC3)no2)CC1	39%	10µM*	1%	-7%
Cn1cc(Br)c(C(=O)NNC(=O)c2ccc(Cl)cc2)n1	73%	-1%	-5%	-19%
O=C(NCc1ccccc1F)C(=O)NCC(c1ccc2c(c1)OCO2)N1CCOCC1 (centres undefined)	/	/	/	-6%
O=C(N/N=C/c1ccco1)c1ccccc1OCc1ccc(Br)cc1	2%	13µM*	-16%	-6%
COCCC(=O)N(Cc1ccc2c(c1)OCO2)C(C(=O)NC1CCCCC1)c1ccncc1 (centres undefined)	-2%	0%	5%	-36%
SMILES	Pf growth 48h	Pf growth 96h	SARS PLpro yeast	Sm TGR block
CC(C)Cc1nn2c(=O)cc(COC(=O)c3ccccc3NC(=O)c3ccccc3)nc2s1	/	/	/	-1%
COc1ccc(-c2nnc(-c3cc4ccccc4oc3=O)o2)cc1	13%	12µM*	20%	-3%
CCCCn1c(-c2ccc(Br)cc2F)nc2c1c(=O)[nH]c(=O)n2CC(C)C	10µM*	?	3%	7%
Cn1c(=O)c(C(=O)NCCc2ccc(Cl)cc2)c(O)c2ccccc21	0%	?	0%	0%
Cc1cc(F)ccc1S(=O)(=O)Nc1ccccc1C(=O)Nc1ccccc1-c1nc2ccccc2[nH]1	9.3µM*	1.9µM*	-4%	-9%
CC1Oc2ccccc2N(Cc2cccc(F)c2)C1=O (centres undefined)	8%	-25%	9%	89µM*
CCN(CCCc1ccccc1)CCCc1ccccc1	?	?	-5%	-28%
Cc1sc2ncnc(N3CCC(C(=O)Nc4ccccc4C(C)(C)C)CC3)c2c1C	12µM*	?	-1%	0%
O=C(NCc1nc2ccccc2n1Cc1ccccc1Cl)c1ccccc1	/	/	/	6%
CCOC(=O)C1=C(C)NC2=C(C(=O)CC(c3ccc(OC)c(OC)c3)C2)C1c1ccc(C)o1 (centres undefined)	1.2µM*	?	-6%	-28%
Cc1cc(C)n(-c2cc(Cl)ccc2[N+](=O)[O-])n1	32%	17%	0%	/
Cc1cc(C)c2nc(C)cc(Nc3ccc(C(=O)NCCO)cc3)c2c1	10µM*	12µM*	0%	9%
Cc1n[nH]c(=S)n(/N=C/c2cccs2)c1=O	0.93µM*	?	1%	18%
CNC(=S)N/N=C(\C)c1ccccc1	54%	?	1%	5.6µM*
CCc1c(C)sc(NC(=O)c2cc(-c3cccc(Cl)c3)on2)c1C#N	/	/	/	1%
O=C(N/N=C/c1ccncc1)c1ccc(COc2cccc3cccnc23)cc1	8.3µM*	?	1%	-6%
COc1cc(NC(=O)c2cccc(Br)c2)nc(OC)n1	187%	2.9µM*	-2%	8%
CC(=O)Oc1ccc2ccccc2c1C(NC(=O)C(C)C)c1cccc([N+](=O)[O-])c1 (centres undefined)	1.9µM*	/	2%	-22%
CCCCCCCCOC(=O)C[N+](C)(C)C/C=C(/C)Cl	2.6µM*	4.1µM*	-25%	1%
CCOC(=O)N1CCC(Nc2c(-c3ccccc3)c(=O)c2=O)CC1	/	?	6%	45µM*
CCC(Cc1ccccc1)NC(=O)C1CCN(c2nn3c(=O)cc(C)nc3s2)CC1 (centres undefined)	-25%	10µM*	4%	-6%
Cc1cccc(CC(=O)Nc2ccc(C(=O)N3CCOCC3)cc2)c1	8%	2.3µM*	1%	-8%
COc1ccc(NS(=O)(=O)c2cnc(N)nc2)cc1Cl	/	/	/	-14%
O=C(c1ccc(Cl)c(S(=O)(=O)Nc2ccccc2C(=O)N2CCc3ccccc3C2)c1)N1CCc2ccccc2C1	10µM*	?	-3%	-5%
COc1cc(/C=C2\SC(=O)NC2=O)ccc1Oc1ccc([N+](=O)[O-])cc1[N+](=O)[O-]	?	91%	6%	-24%
COCCNC(=S)N(CCc1c(C)[nH]c2ccc(OC)cc12)Cc1ccco1	9.3µM*	245%	1%	?
Cc1nc2c(c(C)nn2-c2ccccc2)c(C)c1CCC(=O)Nc1ccccc1	/	/	/	-19%
OCC[C@H]1C[C@H](O)[C@@H](O)[C@]2(OCc3ccccc32)O1	?	3%	0%	-5%
